# In PubChem BioAssay (Tox21):
# Values joined by “and” are separate entries in the source; they are usually repeats but may differ in a detail not shown here. Equal entries are not always repeated. Inconclusive results are not listed. Where a call stands in place of a potency, no number is given. A structure can be active in one record and inactive in another. Active and inactive are the calls of the source. Unless noted, calls come from the whole dose curve.
# System: not listed separately
# Experiment: qHTS assay to identify small molecule antagonists of the estrogen receptor alpha (ER-alpha) signaling pathway - cell viability counter screen (AID 743074);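 note: HEK293 cells carrying ER-alpha-UAS-bla reporter stimulated with 17beta-estradiol; nearly all actives have a fitted effect of over 45% in size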
# Conditions: ERalpha-bla HEK293 viability, CellTiter-Glo luminescence, 18 h; series mostly up to 69.4 µM; activity, negative = cytotoxicity: at the top concentration
Compound,"activity, negative = cytotoxicity",outcome
CNC(=O)O/N=C(\SC)C(=O)N(C)C,-3.91% (inactive),
CCCCC(CC)C(=O)Cl (stereo not drawn),-18.2% [at 79.1 µM] (inactive),
O=[N+]([O-])c1ccc(Cl)c(Cl)c1,20.6% (inactive),
CNC(=O)O/N=C/C(C)(C)S(C)=O (stereo not drawn),-9.57% (inactive),
COP(=S)(OC)SCN1C(=O)c2ccccc2C1=O,,inactive
CNC(=O)Oc1cccc2ccccc12,,inactive
CNC(=O)O/N=C/C(C)(C)SC,,inactive
CC(C)CCCCCCOC(=O)c1ccccc1C(=O)OCCCCCCC(C)C,,inactive
O=C(O)CCCc1ccc(N(CCCl)CCCl)cc1,,inactive
O=C(O)Cc1ccccc1,,inactive
Oc1ccc(Cl)cc1,15.3% (inactive),
OCc1ccco1,11.9% (inactive),
FC(F)(F)c1ccc(Cl)cc1,,inactive
Nc1ccc(N)cc1,,inactive
Cc1cc(Cl)ccc1OC(C)C(=O)O (stereo not drawn),,inactive
O=[N+]([O-])c1cc([As](=O)(O)O)ccc1O,,inactive
COP(=S)(OC)Oc1ccc(SC)c(C)c1,,inactive
CN(C)CCC#N,-19.6% (inactive),
COc1nc(NC(C)C)nc(NC(C)C)n1,,inactive
Cc1cccc(C)c1NC(=O)CN1CCCC1=O,,inactive
COS(=O)(=O)OC,,inactive
CNC(=O)O/N=C/C(C)(C)S(C)(=O)=O,21.2% (inactive),
Sc1ccccc1,,inactive
Nc1ccc([As](=O)(O)O)cc1,,inactive
Cc1ccc(O)c(C)c1,23.5% [at 79.1 µM] (inactive),
C=CC(=O)OCCCCCC(C)C,,inactive
CCOc1ccc(N)cc1,,inactive
CSc1nnc(C(C)(C)C)c(=O)n1N,,inactive
C[C@H]1C(=O)O[C@@H]2CCN3CC=C(COC(=O)[C@](C)(O)[C@]1(C)O)[C@H]23,,inactive
O=C/C=C/c1ccccc1,,inactive

# Target: Estrogen receptor (Homo sapiens) (UniProt P03372)
# Experiment: qHTS assay to identify small molecule agonists of the estrogen receptor alpha (ER-alpha) signaling pathway (AID 743075);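 note: HEK293 GripTite cells with ER-alpha and UAS-driven beta-lactamase reporter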
# Conditions: HEK293 ER-alpha-UAS-bla, beta-lactamase FRET ratio, 18 h; series mostly up to 70.1 µM; activation: at the top concentration
# Chain of Estrogen receptor (Homo sapiens) (P03372 whole entry, looked up): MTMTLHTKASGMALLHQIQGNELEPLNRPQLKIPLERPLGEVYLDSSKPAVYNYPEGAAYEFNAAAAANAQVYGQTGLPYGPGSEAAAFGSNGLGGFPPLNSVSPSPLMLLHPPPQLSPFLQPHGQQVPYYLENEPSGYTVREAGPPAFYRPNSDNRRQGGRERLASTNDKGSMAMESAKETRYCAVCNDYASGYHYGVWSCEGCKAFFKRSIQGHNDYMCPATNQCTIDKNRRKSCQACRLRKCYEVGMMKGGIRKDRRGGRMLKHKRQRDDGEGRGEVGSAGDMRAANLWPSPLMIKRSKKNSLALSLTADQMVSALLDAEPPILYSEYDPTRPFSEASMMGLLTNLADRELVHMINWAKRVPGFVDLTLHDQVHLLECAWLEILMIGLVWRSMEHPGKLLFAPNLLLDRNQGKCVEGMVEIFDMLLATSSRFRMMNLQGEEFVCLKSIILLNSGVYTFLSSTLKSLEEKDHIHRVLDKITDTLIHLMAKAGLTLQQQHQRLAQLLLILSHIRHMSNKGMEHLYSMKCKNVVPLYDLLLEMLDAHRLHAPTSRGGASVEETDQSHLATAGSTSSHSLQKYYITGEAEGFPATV
Compound,activation,outcome
CNC(=O)O/N=C(\SC)C(=O)N(C)C,4.65% (inactive),
CCCCC(CC)C(=O)Cl (stereo not drawn),-1.68% [at 79.1 µM] (inactive),
O=[N+]([O-])c1ccc(Cl)c(Cl)c1,,inactive
CNC(=O)O/N=C/C(C)(C)S(C)=O (stereo not drawn),,inactive
CNC(=O)Oc1cccc2ccccc12,,inactive
CNC(=O)O/N=C/C(C)(C)SC,,inactive
CC(C)CCCCCCOC(=O)c1ccccc1C(=O)OCCCCCCC(C)C,,inactive
O=C(O)CCCc1ccc(N(CCCl)CCCl)cc1,,inactive
O=C(O)Cc1ccccc1,,inactive
OCc1ccco1,,inactive
FC(F)(F)c1ccc(Cl)cc1,,inactive
Cc1cc(Cl)ccc1OC(C)C(=O)O (stereo not drawn),,inactive
O=[N+]([O-])c1cc([As](=O)(O)O)ccc1O,,inactive
COP(=S)(OC)Oc1ccc(SC)c(C)c1,,inactive
CN(C)CCC#N,,inactive
COc1nc(NC(C)C)nc(NC(C)C)n1,,inactive
Cc1cccc(C)c1NC(=O)CN1CCCC1=O,,inactive
COS(=O)(=O)OC,,inactive
CNC(=O)O/N=C/C(C)(C)S(C)(=O)=O,,inactive
Sc1ccccc1,,inactive
Nc1ccc([As](=O)(O)O)cc1,,inactive
Cc1ccc(O)c(C)c1,,inactive
C=CC(=O)OCCCCCC(C)C,-1.72% (inactive),
CCOc1ccc(N)cc1,,inactive
C[C@H]1C(=O)O[C@@H]2CCN3CC=C(COC(=O)[C@](C)(O)[C@]1(C)O)[C@H]23,,inactive
O=C/C=C/c1ccccc1,,inactive

# Target: Estrogen receptor (Homo sapiens) (UniProt P03372)
# Experiment: qHTS assay to identify small molecule agonists of the estrogen receptor alpha (ER-alpha) signaling pathway using the BG1 cell line (AID 743079; active = well fitted activation curve with a large enough effect in the repeat runs; note: nearly all actives have a fitted effect of over 20% in size; note: potency is the fitted concentration of half-maximal effect)
# Conditions: BG1Luc4E2 cells, ERE-luciferase agonist, 22 h; series mostly up to 70.3 µM; activation: at the top concentration
Compound,Potency,activation
CNC(=O)O/N=C(\SC)C(=O)N(C)C,66.7 µM (active),
CCCCC(CC)C(=O)Cl (stereo not drawn),,-7.62% [at 95 µM] (inactive)
O=[N+]([O-])c1ccc(Cl)c(Cl)c1,inactive,
CNC(=O)O/N=C/C(C)(C)S(C)=O (stereo not drawn),inactive,
CNC(=O)Oc1cccc2ccccc12,inactive,
CNC(=O)O/N=C/C(C)(C)SC,inactive,
CC(C)CCCCCCOC(=O)c1ccccc1C(=O)OCCCCCCC(C)C,inactive,
O=C(O)CCCc1ccc(N(CCCl)CCCl)cc1,inactive,
O=C(O)Cc1ccccc1,inactive,
OCc1ccco1,,0.435% (inactive)
FC(F)(F)c1ccc(Cl)cc1,,4.12% (inactive)
Cc1cc(Cl)ccc1OC(C)C(=O)O (stereo not drawn),inactive,
O=[N+]([O-])c1cc([As](=O)(O)O)ccc1O,inactive,
COP(=S)(OC)Oc1ccc(SC)c(C)c1,48 µM (active),
CN(C)CCC#N,inactive,
COc1nc(NC(C)C)nc(NC(C)C)n1,,3.75% (inactive)
Cc1cccc(C)c1NC(=O)CN1CCCC1=O,inactive,
COS(=O)(=O)OC,inactive,
CNC(=O)O/N=C/C(C)(C)S(C)(=O)=O,inactive,
Sc1ccccc1,inactive,
Nc1ccc([As](=O)(O)O)cc1,inactive,
Cc1ccc(O)c(C)c1,inactive,
C=CC(=O)OCCCCCC(C)C,80.9 µM (active) and inactive,
CCOc1ccc(N)cc1,,-10.8% (inactive)
C[C@H]1C(=O)O[C@@H]2CCN3CC=C(COC(=O)[C@](C)(O)[C@]1(C)O)[C@H]23,inactive,
O=C/C=C/c1ccccc1,inactive and 61.1 µM (active),

# System: not listed separately
# Experiment: qHTS assay to identify small molecule antagonists of the estrogen receptor alpha (ER-alpha) signaling pathway using the BG1 cell line (AID 743080);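 note: BG1 cells stimulated with 17beta-estradiol alongside compound; nearly all actives have a fitted effect of over 25% in size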
# Conditions: BG1Luc4E2 ERE-luciferase antagonist mode, luminescence; series mostly up to 70.3 µM; activity change, negative = inhibition: at the top concentration
# Outline: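 BG1-Luc-4E2 cells (endogenous full-length ER-alpha, stable 4×ERE-luciferase) were starved 5 days in phenol-red-free medium with 10% charcoal-stripped FBS, plated 24 h, then given compound plus 17beta-estradiol for 21.5 h at 37 C; ONE-Glo luminescence read after 30 min.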
row,Compound,outcome
1,CNC(=O)O/N=C(\SC)C(=O)N(C)C,inactive
2,CCCCC(CC)C(=O)Cl (stereo not drawn),inactive
3,O=[N+]([O-])c1ccc(Cl)c(Cl)c1,inactive
4,CNC(=O)O/N=C/C(C)(C)S(C)=O (stereo not drawn),inactive
5,CNC(=O)Oc1cccc2ccccc12,inactive
6,CNC(=O)O/N=C/C(C)(C)SC,inactive
7,CC(C)CCCCCCOC(=O)c1ccccc1C(=O)OCCCCCCC(C)C,inactive
8,O=C(O)CCCc1ccc(N(CCCl)CCCl)cc1,inactive
9,O=C(O)Cc1ccccc1,inactive
10,OCc1ccco1,inactive
11,FC(F)(F)c1ccc(Cl)cc1,inactive
12,Cc1cc(Cl)ccc1OC(C)C(=O)O (stereo not drawn),inactive
13,O=[N+]([O-])c1cc([As](=O)(O)O)ccc1O,inactive
14,COP(=S)(OC)Oc1ccc(SC)c(C)c1,inactive
15,CN(C)CCC#N,inactive
16,COc1nc(NC(C)C)nc(NC(C)C)n1,inactive
17,Cc1cccc(C)c1NC(=O)CN1CCCC1=O,inactive
18,COS(=O)(=O)OC,inactive
19,CNC(=O)O/N=C/C(C)(C)S(C)(=O)=O,inactive
20,Sc1ccccc1,inactive
21,Nc1ccc([As](=O)(O)O)cc1,inactive
22,Cc1ccc(O)c(C)c1,inactive
23,C=CC(=O)OCCCCCC(C)C,inactive
24,CCOc1ccc(N)cc1,inactive
25,C[C@H]1C(=O)O[C@@H]2CCN3CC=C(COC(=O)[C@](C)(O)[C@]1(C)O)[C@H]23,inactive
26,O=C/C=C/c1ccccc1,inactive
